Test systems include K-562 leukemia; MALME-3M melanoma; MDA-MB-231 breast; RXF 393 renal; SF-268 CNS; SF-295 CNS; UACC-257 melanoma; M14 melanoma; HCT-15 colon; HT29 colon; SNB-75 CNS; SNB-19 CNS; U251 CNS; PC-3 prostate; SK-MEL-5 melanoma; UACC-62 melanoma; LOX IMVI melanoma; SK-MEL-28 melanoma; SK-MEL-2 melanoma; SF-539 CNS.
Common to all, as to assay: NCI-60 one-dose screen, 48 h (100 = growth as untreated, 0 = no growth, -100 = all killed)
What all share (conditions): 10 µM unless noted

Molecules are shown by their SMILES. The panel holds about 83,000 compounds, 20% with a hit somewhere; the sample as a whole holds those more often.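 Assay: single dose, 48 h. Readout: percent growth (0 = no net growth; negative = cell death). Active: <10.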 A number with no mark means an inactive call. Activity calls are given as the source filed them.

In the case of `CC(c1cc(Cl)ccc1O)c1cc(Cl)ccc1O`, the growth was 28.7% in the test with K-562 leukemia; 16.5% with MALME-3M melanoma; 43.8% with MDA-MB-231 breast; 49.6% in the test on RXF 393 renal; 35% in the test with SF-268 CNS; 45.9% in the test with SF-295 CNS. The growth with UACC-257 melanoma is 33%; with M14 melanoma, 22.7%; in the test with HCT-15 colon it was 29.7%; in the test with HT29 colon it was 2.77% (active); in the test with SNB-75 CNS it was 35.8%; in the test with SNB-19 CNS it was 68.5%. Also, the growth is 19.2% in the test with U251 CNS; 25.9% in the test on PC-3 prostate; 7.93% (active) in the test on SK-MEL-5 melanoma; 44.8% in the test with UACC-62 melanoma; 30.1% in the test with LOX IMVI melanoma; 33.5% in the test on SK-MEL-28 melanoma. The growth in the test with SK-MEL-2 melanoma is -16.8% (active).
As for `Cc1cc(C(C)(C)C)cc(C)c1CC1=NCCN1`, the growth was 90.4% in the test with K-562 leukemia; 99.2% in the test with MALME-3M melanoma; 109% with MDA-MB-231 breast; 107% in the test with RXF 393 renal; 100% in the test on SF-268 CNS; 96.3% in the test with SF-295 CNS. In addition, the growth is 106% with UACC-257 melanoma; 107% with M14 melanoma; 102% in the test with HCT-15 colon; 105% with HT29 colon; 97% in the test on SNB-75 CNS; 106% in the test with SNB-19 CNS. Besides, the growth in the test on U251 CNS was 106%; with PC-3 prostate it was 91%; with SK-MEL-5 melanoma it was 96.7%; in the test on LOX IMVI melanoma it was 95%; in the test on SK-MEL-28 melanoma, 116%; with SK-MEL-2 melanoma, 113%.
Turning to `COc1cc2c(cc1OCCCCCn1c(-c3ccc(OCc4ccccc4)cc3)nc3cc(N4CCOCC4)ccc31)N=C[C@@H]1CCCN1C2=O`, the growth is 36.1% with K-562 leukemia; -29.7% (active) in the test on MALME-3M melanoma; 9.63% (active) in the test with MDA-MB-231 breast; -26.7% (active) with RXF 393 renal; 14.6% with SF-268 CNS; 7.34% (active) with SF-295 CNS. Also, the growth in the test with SF-539 CNS is 11%; with M14 melanoma, 9.2% (active); with HCT-15 colon, -22.7% (active); in the test on HT29 colon, -13.7% (active); in the test on SNB-75 CNS, 12.1%; in the test with SNB-19 CNS, 34.7%. For the same molecule, the growth was -24.4% (active) with U251 CNS; -66.7% (active) with SK-MEL-5 melanoma; -76.5% (active) with UACC-62 melanoma; -29.7% (active) in the test on LOX IMVI melanoma; -19% (active) in the test with SK-MEL-28 melanoma; -40% (active) in the test on SK-MEL-2 melanoma.
As to `CO[C@H]1/C=C/O[C@@]2(C)Oc3c(C)c(O)c4c(O)c(c(/C=N/N5CCN(C)CC5)c(O)c4c3C2=O)NC(=O)/C(C)=C\C=C\C(C)[C@H](O)[C@@H](C)[C@@H](O)[C@@H](C)[C@@H](OC(C)=O)[C@@H]1C` (some centres undefined), the growth is 100% in the test with K-562 leukemia; 105% with MALME-3M melanoma; 98.5% in the test with MDA-MB-231 breast; 104% with RXF 393 renal; 109% in the test on SF-268 CNS; 98.8% in the test with SF-295 CNS. Also, the growth was 103% in the test on UACC-257 melanoma; 102% with M14 melanoma; 87.7% in the test with HCT-15 colon; 107% in the test on HT29 colon; 88.7% in the test on SNB-75 CNS; 101% with SNB-19 CNS. The growth in the test on U251 CNS was 96.9%; in the test with PC-3 prostate, 94%; in the test on SK-MEL-5 melanoma it was 90.6%; in the test with LOX IMVI melanoma, 93.8%; with SK-MEL-28 melanoma it was 101%; in the test with SK-MEL-2 melanoma, 113%.
Consider `CCN(CC)CCOc1ccccc1-n1c(C)ccc1-c1ccccc1`, for which the growth in the test on K-562 leukemia is -48.1% (active); in the test with MALME-3M melanoma, 89%; in the test with MDA-MB-231 breast it was 102%; in the test with RXF 393 renal it was 84.6%; with SF-268 CNS it was 78.5%; with SF-295 CNS, 93%. Moreover, the growth with SF-539 CNS is 92.7%; in the test on UACC-257 melanoma, 100%; with HCT-15 colon, 90.5%; in the test on HT29 colon, 34.5%; in the test on SNB-75 CNS it was 93%; in the test with SNB-19 CNS, 102%. Moreover, the growth with U251 CNS was 85.3%; in the test with PC-3 prostate, 62.8%; in the test with SK-MEL-5 melanoma, 90.8%; in the test on UACC-62 melanoma it was 106%; in the test on LOX IMVI melanoma, 88.5%; with SK-MEL-28 melanoma, 119%. The growth with SK-MEL-2 melanoma was 102%.
For the molecule `Cc1cc(C)n2nc(SCC(=O)Nc3sc4c(c3C(N)=O)CCC4)nc2n1`, the growth was 119% with K-562 leukemia; 106% with MALME-3M melanoma; 99.2% with MDA-MB-231 breast; 117% with RXF 393 renal; 113% in the test with SF-268 CNS; 101% with SF-295 CNS. Besides, the growth is 90.8% with SF-539 CNS; 102% in the test with M14 melanoma; 108% in the test with HCT-15 colon; 123% in the test on HT29 colon; 115% with SNB-75 CNS; 102% in the test on SNB-19 CNS. Also, the growth in the test on U251 CNS is 99.3%; in the test with SK-MEL-5 melanoma, 99%; in the test with UACC-62 melanoma, 80.5%; in the test with LOX IMVI melanoma it was 105%; in the test on SK-MEL-28 melanoma, 137%; in the test on SK-MEL-2 melanoma it was 65%.
On to `Fc1ccc(-c2nnc(/C=C/c3cn(-c4ccccc4)nc3-c3ccccc3)o2)cc1`, for which the growth in the test with K-562 leukemia is 107%; in the test with MALME-3M melanoma it was 88.9%; in the test with MDA-MB-231 breast, 94.2%; with RXF 393 renal it was 105%; in the test on SF-268 CNS it was 103%; with SF-295 CNS, 94.4%. Also, the growth was 89.1% with SF-539 CNS; 93.1% in the test on M14 melanoma; 96.1% in the test on HCT-15 colon; 88.5% in the test on HT29 colon; 88.2% in the test with SNB-75 CNS; 108% in the test on SNB-19 CNS. The growth in the test with U251 CNS is 82.1%; in the test on PC-3 prostate, 95.2%; with SK-MEL-5 melanoma, 105%; in the test on LOX IMVI melanoma it was 83.5%; in the test on SK-MEL-28 melanoma it was 98.9%; with SK-MEL-2 melanoma, 103%.
For the molecule `Cc1cccc(Cl)c1NC(=O)c1ccc2nc(NC(=O)NC3CC(C)(C)NC(C)(C)C3)sc2c1`, the growth was 9.24% (active) with K-562 leukemia; 82.2% in the test on MALME-3M melanoma; 54% in the test on MDA-MB-231 breast; 35.8% in the test with RXF 393 renal; 70.4% in the test on SF-268 CNS; 79.7% with SF-295 CNS. Further, the growth with SF-539 CNS was 41.8%; in the test with M14 melanoma, 93.6%; with HCT-15 colon, 103%; in the test with HT29 colon it was 59.3%; with SNB-19 CNS, 93.6%; in the test with PC-3 prostate, 66.3%. Besides, the growth with SK-MEL-5 melanoma is 91.7%; with UACC-62 melanoma, 107%; in the test on LOX IMVI melanoma, 63.9%; in the test with SK-MEL-28 melanoma it was 116%; in the test with SK-MEL-2 melanoma it was 121%.
With `CC1CC(C)/C(=N/NC(N)=O)C(C(O)CC2CCC(=O)NC2=O)C1` (centres undefined), the growth was 40.8% with K-562 leukemia; 35.6% with MALME-3M melanoma; 46.9% in the test on MDA-MB-231 breast; 38.2% with RXF 393 renal; 34.1% with SF-268 CNS; -9.66% (active) with SF-295 CNS. In addition, the growth in the test on UACC-257 melanoma is 54.9%; in the test on M14 melanoma, 34.1%; in the test with HCT-15 colon it was 37.8%; with HT29 colon, 35.8%; with SNB-75 CNS, 57.7%; in the test with SNB-19 CNS, 31.4%. The growth in the test on U251 CNS was 35.1%; with PC-3 prostate, 40.6%; in the test with SK-MEL-5 melanoma, 31.7%; in the test with UACC-62 melanoma it was 46.3%; in the test with LOX IMVI melanoma it was 27.3%; in the test with SK-MEL-28 melanoma, 37%. In addition, the growth with SK-MEL-2 melanoma was 33.8%.
